Data taken from PubChem BioAssay (NCI).
About 79,000 compounds went through this panel and 15% of them were active in at least one assay; those are over-represented in the sample as a whole. Active and inactive are the calls of the source. Rule as the data show it: active = growth inhibition above about 70%; inactive = the rest.

Legend:
[1] = NCI Yeast Anticancer Drug Screen. Data for the rad52 strain (AID 147);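 also: 0% = growth of vehicle-treated control cultures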; settings: S. cerevisiae rad52 mutant growth inhibition, stronger effect = higher value
Method in brief: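 Inhibition of yeast growth, referenced to vehicle controls, was the measured output for a strain with defective DNA damage repair.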

[2] = NCI Yeast Anticancer Drug Screen. Data for the wt1 strain (AID 149);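 also: 0% = growth of vehicle-treated wt1 cultures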; settings: S. cerevisiae wt1 strain (SPY 50644) growth inhibition, stronger effect = higher value
Method in brief: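 Readout: yeast growth inhibition, normalised to vehicle controls, in the wt1 strain exposed to test compounds.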

[3] = NCI Yeast Anticancer Drug Screen. Data for the rad50EPP+ strain (AID 151);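 also: 0% = growth of vehicle-treated control cultures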; settings: S. cerevisiae rad50 mutant strain, stronger effect = higher value
Method in brief: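 Genetically defined yeast (rad50EPP+, DNA damage repair alteration) is grown with compound, and inhibition of growth is expressed relative to vehicle-treated controls.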

[4] = NCI Yeast Anticancer Drug Screen. Data for the mgt1 strain (AID 153); settings: S. cerevisiae mgt1 mutant growth inhibition, stronger effect = higher value
Method in brief: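 In the mgt1 strain, test compounds were added and growth inhibition was determined relative to vehicle-treated controls.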

[5] = NCI Yeast Anticancer Drug Screen. Data for the rad50 strain (AID 155);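 also: 0% = growth of vehicle-only cultures of the same strain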; settings: S. cerevisiae rad50 strain growth inhibition, stronger effect = higher value
Method in brief: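 Compounds were tested on a yeast strain with an engineered DNA damage repair alteration; the reported value is growth inhibition normalised to vehicle treatment.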

[6] = NCI Yeast Anticancer Drug Screen. Data for the mec2-1 strain (AID 157); settings: S. cerevisiae mec2-1 strain, stronger effect = higher value
Method in brief: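 Each compound was tested on mec2-1 yeast, a strain altered in DNA damage repair or cell cycle control. Growth inhibition is reported relative to vehicle.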

[7] = NCI Yeast Anticancer Drug Screen. Data for the rad14 strain (AID 159);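 also: 0% = growth of vehicle-treated control cultures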; settings: S. cerevisiae rad14 strain growth inhibition, stronger effect = higher value
Method in brief: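 Compound-treated yeast with a defined DNA-repair lesion; growth inhibition normalised to vehicle-treated cultures.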

[8] = NCI Yeast Anticancer Drug Screen. Data for the sgs1 mgt1 strain (AID 161);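 also: 0% = growth of cultures given vehicle only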; settings: S. cerevisiae sgs1 mgt1 strain, stronger effect = higher value
Method in brief: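 Mutant yeast exposed to compound; growth scored against vehicle-only wells.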

[9] = NCI Yeast Anticancer Drug Screen. Data for the CLN2oe strain (AID 163);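 also: 0% = growth of vehicle-only control cultures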; settings: S. cerevisiae CLN2oe strain, stronger effect = higher value
Method in brief: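 First, the altered yeast strain was treated with each compound; second, its growth was measured; finally, inhibition was derived by comparison with vehicle controls.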

[10] = NCI Yeast Anticancer Drug Screen. Data for the cln2 rad14 strain (AID 165);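 also: 0% = growth equal to vehicle treated cultures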; settings: S. cerevisiae cln2 rad14 strain, stronger effect = higher value
Method in brief: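 Test compounds were added to cln2 rad14 yeast cultures; inhibition of growth was then determined by comparison with vehicle treatment.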

[11] = NCI Yeast Anticancer Drug Screen. Data for the bub3 strain (AID 167); settings: S. cerevisiae bub3 mutant strain, stronger effect = higher value
Method in brief: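 Growth of a checkpoint-deficient yeast mutant is measured after compound exposure. Values represent inhibition relative to vehicle.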

[12] = NCI Yeast Anticancer Drug Screen. Data for the wt2 strain (AID 169);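 also: 0% = growth of vehicle-treated yeast cultures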; settings: S. cerevisiae wt2 strain growth inhibition, stronger effect = higher value
Method in brief: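 The panel's yeast strains carry defined changes in DNA repair or cell cycle genes. Each strain is grown with compound, and growth loss is scored relative to vehicle.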

[13] = NCI Yeast Anticancer Drug Screen. Data for the mlh1 strain (AID 171);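 also: 0% = growth of vehicle-treated control cultures of the same strain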; settings: S. cerevisiae mlh1 strain growth inhibition, stronger effect = higher value
Method in brief: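 Inhibition values reflect reduced yeast growth in the presence of compound, referenced to vehicle controls, using a strain chosen for its alteration in DNA repair or cell cycle control.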

[14] = NCI Yeast Anticancer Drug Screen. Data for the sgs1 strain (AID 173);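 also: 0% = growth of vehicle-only control cultures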; settings: S. cerevisiae sgs1 mutant, stronger effect = higher value
Method in brief: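 Vehicle-treated cultures served as reference for growth inhibition of a yeast strain altered in DNA damage repair or cell cycle control after compound exposure.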

[15] = NCI Yeast Anticancer Drug Screen. Data for the mlh1 rad18 strain (AID 175); settings: S. cerevisiae mlh1 rad18 strain growth inhibition, stronger effect = higher value
Method in brief: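 Inhibition values reflect reduced growth of mutant yeast versus vehicle-treated controls following compound exposure; the mutations affect DNA damage repair.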

[16] = NCI Yeast Anticancer Drug Screen. Data for the rad18 strain (AID 177); settings: S. cerevisiae rad18 mutant growth inhibition, stronger effect = higher value
Method in brief: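 Steps: expose repair-mutant yeast to compound; measure growth; express as inhibition relative to vehicle control.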

[17] = at 5.0 µM (retest, dose inferred, filed as 0.5)
[18] = at 50.0 µM (retest, dose inferred, filed as 5.0)

Measured: growth inhibition

COCCOC(=O)CCn1cc(F)c(=O)[nH]c1=O
inactive: [1]; at 1.2 µM -1% | [1]; at 3.7 µM -1% | [1]; at 11.0 µM 11% | [1]; at 33.0 µM 31% | [1]; at 100.0 µM 62% | [2]; at 1.2 µM 0% | [2]; at 3.7 µM 3% | [2]; at 11.0 µM 7% | [2]; at 33.0 µM 12% | [2]; at 100.0 µM 23% | [3]; at 1.2 µM -3% | [3]; at 3.7 µM 3% | [3]; at 11.0 µM 27% | [3]; at 33.0 µM 67% | [4]; at 1.2 µM -1% | [4]; at 3.7 µM 7% | [4]; at 11.0 µM 16% | [4]; at 33.0 µM 48% | [5]; at 1.2 µM -5% | [5]; at 3.7 µM -11% | [5]; [17] 24% | [5]; at 11.0 µM 0% | [5]; at 33.0 µM 34% | [5]; at 50.0 µM 64.1% | [5]; at 100.0 µM 61% | [6]; at 1.2 µM -1% | [6]; at 3.7 µM 3% | [6]; [17] 5% | [6]; at 11.0 µM 13% | [6]; at 33.0 µM 48% | [7]; at 1.2 µM -3% | [7]; at 3.7 µM 0% | [7]; at 11.0 µM 7% | [7]; at 33.0 µM 14% | [7]; at 100.0 µM 34% | [8]; [17] 27% | [9]; at 1.2 µM 0% | [9]; at 3.7 µM 4% | [9]; at 11.0 µM 6% | [9]; at 33.0 µM 15% | [9]; at 100.0 µM 19% | [10]; [17] 22% | [10]; [18] 40% | [10]; at 50.0 µM 36.8% | [11]; at 1.2 µM 0% | [11]; at 3.7 µM 3% | [11]; [17] -8% | [11]; at 11.0 µM 7% | [11]; at 33.0 µM 5% | [11]; [18] 11% | [11]; at 50.0 µM 17.8% | [11]; at 100.0 µM 17% | [12]; at 1.2 µM -1% | [12]; at 3.7 µM 2% | [12]; at 11.0 µM 14% | [12]; at 33.0 µM 48% | [13]; at 1.2 µM 3% | [13]; at 3.7 µM 9% | [13]; at 11.0 µM 18% | [13]; at 33.0 µM 53% | [14]; at 1.2 µM 1% | [14]; at 3.7 µM 12% | [14]; at 11.0 µM 36% | [15]; [17] 13% | [15]; [18] 51% | [15]; at 50.0 µM 62.9% | [16]; at 1.2 µM 1% | [16]; at 3.7 µM 6% | [16]; at 11.0 µM 15% | [16]; at 33.0 µM 32% | [16]; at 100.0 µM 56%
active: [3]; at 100.0 µM 85% | [4]; at 100.0 µM 80% | [5]; [18] 70% | [6]; [18] 78% | [6]; at 50.0 µM 83.5% | [6]; at 100.0 µM 83% | [8]; [18] 82% | [8]; at 50.0 µM 91.7% | [12]; at 100.0 µM 76% | [13]; at 100.0 µM 77% | [14]; at 33.0 µM 76% | [14]; at 100.0 µM 88%

FC(F)(F)c1nc2nc(Cl)c(Cl)nc2n1CCCN1CCOCC1
inactive: [1]; at 1.2 µM 2% | [1]; at 3.7 µM 11% | [1]; at 11.0 µM 20% | [1]; at 33.0 µM 20% | [1]; at 100.0 µM 32% | [2]; at 1.2 µM 0% | [2]; at 3.7 µM 1% | [2]; at 11.0 µM 7% | [2]; at 33.0 µM 12% | [2]; at 100.0 µM 18% | [3]; at 1.2 µM -1% | [3]; at 3.7 µM 5% | [3]; at 11.0 µM 6% | [3]; at 33.0 µM 2% | [3]; at 100.0 µM 4% | [4]; at 1.2 µM 0% | [4]; at 3.7 µM 5% | [4]; at 11.0 µM 8% | [4]; at 33.0 µM 22% | [4]; at 100.0 µM 34% | [5]; at 1.2 µM 5% | [5]; at 3.7 µM 13% | [5]; [17] 29% | [5]; at 11.0 µM 18% | [5]; at 33.0 µM 22% | [5]; [18] 63% | [5]; at 50.0 µM 67% | [5]; at 100.0 µM 27% | [6]; at 1.2 µM 2% | [6]; at 3.7 µM -15% | [6]; [17] 3% | [6]; at 11.0 µM 12% | [6]; at 33.0 µM 16% | [6]; [18] 15% | [6]; at 50.0 µM 33.1% | [6]; at 100.0 µM 27% | [7]; at 1.2 µM 6% | [7]; at 3.7 µM 11% | [7]; at 11.0 µM 36% | [7]; at 33.0 µM 44% | [7]; at 100.0 µM 53% | [8]; [17] 19% | [8]; at 50.0 µM 45.9% | [9]; at 1.2 µM 2% | [9]; at 3.7 µM 13% | [9]; at 11.0 µM 23% | [9]; at 33.0 µM 45% | [9]; at 100.0 µM 57% | [10]; [17] -16% | [10]; [18] 54% | [10]; at 50.0 µM -1.1% | [11]; at 1.2 µM 0% | [11]; at 3.7 µM 4% | [11]; [17] 9% | [11]; at 11.0 µM 22% | [11]; at 33.0 µM 52% | [11]; [18] 56% | [11]; at 50.0 µM 55.8% | [11]; at 100.0 µM 35% | [12]; at 1.2 µM -1% | [12]; at 3.7 µM 3% | [12]; at 11.0 µM 13% | [12]; at 33.0 µM 20% | [12]; at 100.0 µM 26% | [13]; at 1.2 µM 1% | [13]; at 3.7 µM 6% | [13]; at 11.0 µM 14% | [13]; at 33.0 µM 38% | [13]; at 100.0 µM 35% | [14]; at 1.2 µM 4% | [14]; at 3.7 µM 9% | [14]; at 11.0 µM 30% | [14]; at 33.0 µM 50% | [14]; at 100.0 µM 47% | [15]; [17] 5% | [15]; [18] 57% | [15]; at 50.0 µM 64.7% | [16]; at 1.2 µM -6% | [16]; at 3.7 µM 6% | [16]; at 11.0 µM 31% | [16]; at 33.0 µM 31% | [16]; at 100.0 µM 43%
active: [8]; [18] 72%
